The source made the active and inactive calls. Unless noted, no rule for the calls is given here.
What was measured:
[1] = compounds binding Alexa647 anti-His antibody – biochemical, small-molecule microarray, 635 nm fluorescence, artefact control for SMM control protein annotation, primary screen (AID 1128); settings: higher = more signal;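 also: score merges feature fluorescence with signal-to-noise for each printed compound spot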
[2] = system: Human papillomavirus type 1a E7 protein (residues 1-88); experiment: HPV1a E7 small-molecule binders, primary screen, biochemical, small-molecule microarray, residues 1-88, 635 nm (AID 1129); settings: small-molecule microarray binding, fluorescence 635 nm; higher = more signal
[3] = biological target: Focal adhesion kinase 1 (Homo sapiens) (UniProt Q05397); experiment: PTK2 protein binding on printed compound slides – biochemical, small-molecule microarray, 635/667 nm fluorescence, BSA, DTT, primary screen (AID 1130); settings: 635 nm fluorescence, higher = more signal;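 also: composite of spot emission at 667 nm and signal to noise over triplicate slides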
Chain of Focal adhesion kinase 1 (Homo sapiens) (Q05397 whole entry, looked up): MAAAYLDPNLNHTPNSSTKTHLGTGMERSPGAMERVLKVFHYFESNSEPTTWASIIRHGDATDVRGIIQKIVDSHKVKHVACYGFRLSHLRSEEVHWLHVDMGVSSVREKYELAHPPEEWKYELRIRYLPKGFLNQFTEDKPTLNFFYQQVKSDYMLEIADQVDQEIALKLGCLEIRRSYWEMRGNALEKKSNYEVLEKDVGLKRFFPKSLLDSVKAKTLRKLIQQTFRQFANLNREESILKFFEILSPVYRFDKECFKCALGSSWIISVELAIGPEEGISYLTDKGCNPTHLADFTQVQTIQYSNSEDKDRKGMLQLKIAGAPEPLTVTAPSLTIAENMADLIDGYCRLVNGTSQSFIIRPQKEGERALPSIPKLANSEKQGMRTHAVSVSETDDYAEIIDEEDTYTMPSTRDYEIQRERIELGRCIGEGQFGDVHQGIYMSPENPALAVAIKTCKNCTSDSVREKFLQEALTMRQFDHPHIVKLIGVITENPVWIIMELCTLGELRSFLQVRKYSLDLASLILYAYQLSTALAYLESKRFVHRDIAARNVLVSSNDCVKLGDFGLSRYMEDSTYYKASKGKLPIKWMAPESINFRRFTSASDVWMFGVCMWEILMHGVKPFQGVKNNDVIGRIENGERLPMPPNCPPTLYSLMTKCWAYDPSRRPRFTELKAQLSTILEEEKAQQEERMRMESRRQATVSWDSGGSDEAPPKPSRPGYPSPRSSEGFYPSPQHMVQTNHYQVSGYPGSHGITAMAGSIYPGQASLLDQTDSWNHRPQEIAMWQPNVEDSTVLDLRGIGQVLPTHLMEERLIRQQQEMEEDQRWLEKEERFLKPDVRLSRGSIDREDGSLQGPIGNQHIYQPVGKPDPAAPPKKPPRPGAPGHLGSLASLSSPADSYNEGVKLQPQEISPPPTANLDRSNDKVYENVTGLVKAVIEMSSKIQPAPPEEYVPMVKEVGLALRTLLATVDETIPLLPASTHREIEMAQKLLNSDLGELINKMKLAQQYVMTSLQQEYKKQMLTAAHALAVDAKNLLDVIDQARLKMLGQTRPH

[4] = system: Fibrinogen (Alexa647-labelled); experiment: Alexa647-fibrinogen binding to printed small molecules – biochemical, small-molecule microarray, 635/667 nm fluorescence, artefact control for SMM control-protein annotation, profiling panel (AID 1131); settings: fibrinogen-A647 binding fluorescence, higher = more signal;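 also: z-score merges 667 nm fluorescence with per-spot signal-to-noise over triplicate slides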
[5] = biological target: Follistatin (Homo sapiens) (UniProt P19883); experiment: FST protein binding to printed compounds – biochemical, small-molecule microarray, 635/667 nm fluorescence, primary screen (AID 1132); settings: 635 nm fluorescence, higher = more signal
Chain of Follistatin (Homo sapiens) (P19883 whole entry, looked up): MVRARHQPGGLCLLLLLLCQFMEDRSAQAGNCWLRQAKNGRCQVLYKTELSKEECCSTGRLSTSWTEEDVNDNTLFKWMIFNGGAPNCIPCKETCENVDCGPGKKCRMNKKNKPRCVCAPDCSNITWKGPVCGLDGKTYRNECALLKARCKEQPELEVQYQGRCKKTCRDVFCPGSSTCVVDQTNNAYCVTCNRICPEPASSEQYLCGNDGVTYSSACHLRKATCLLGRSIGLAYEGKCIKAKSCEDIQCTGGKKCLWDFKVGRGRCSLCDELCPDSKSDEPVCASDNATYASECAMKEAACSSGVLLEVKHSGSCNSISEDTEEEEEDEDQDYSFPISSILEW

[6] = biological target: Fibroblast growth factor 2 (Homo sapiens) (UniProt P09038); experiment: basic fibroblast growth factor binding to printed compounds – biochemical, small-molecule microarray, 635/667 nm fluorescence, primary screen (AID 1133); settings: FGF2, fluorescence 635/667, higher = more signal
Chain of Fibroblast growth factor 2 (Homo sapiens) (P09038 whole entry, looked up): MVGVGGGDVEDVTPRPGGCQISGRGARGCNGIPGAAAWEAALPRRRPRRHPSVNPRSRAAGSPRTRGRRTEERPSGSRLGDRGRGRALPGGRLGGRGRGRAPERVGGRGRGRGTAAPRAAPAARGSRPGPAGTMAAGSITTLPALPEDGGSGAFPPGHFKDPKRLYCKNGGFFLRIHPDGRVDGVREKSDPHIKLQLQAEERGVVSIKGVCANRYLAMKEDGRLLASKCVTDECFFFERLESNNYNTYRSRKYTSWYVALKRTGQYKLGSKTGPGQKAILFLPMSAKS

[7] = JC-1 mitochondrial potential readout, lung cancer cells – cell-based, A549, JC-1 fluorescence, basal, 24 h, 100 nL, profiling panel (AID 1138); settings: higher = more signal;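 also: A549 lung adenocarcinoma cells under basal conditions with no added stimulus; test concentration not given here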
Lefty1 = Lefty1 protein binding to printed compounds – biochemical, small-molecule microarray, 635/667 nm fluorescence, primary screen (AID 1139); settings: fluorescence 635/667, higher = more signal
[8] = system: wheat germ agglutinin (Triticum aestivum), Alexa647-labelled; experiment: Alexa647-WGA lectin binding to printed small molecules – biochemical, small-molecule microarray, 635/667 nm fluorescence, artefact control for SMM control-protein annotation, profiling panel (AID 1140); settings: WGA-A647 binding, 635 nm fluorescence, higher = more signal;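 also: score merges 667 nm feature emission with signal to noise over triplicate slides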
[9] = biological target: Luciferin 4-monooxygenase (Photinus pyralis) (UniProt P08659); experiment: inhibition of purified Photinus pyralis luciferase – biochemical, luminescence, purified enzyme, 2006 set, primary screen (AID 1141); settings: purified firefly luciferase, SteadyGlo luminescence, 30 min; higher = more signal, called active from +8 up or from −8 down;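 also: cell-free assay with purified firefly luciferase at 100 ng per well in PBS; test concentration not given here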
Chain of Luciferin 4-monooxygenase (Photinus pyralis) (P08659 whole entry, looked up): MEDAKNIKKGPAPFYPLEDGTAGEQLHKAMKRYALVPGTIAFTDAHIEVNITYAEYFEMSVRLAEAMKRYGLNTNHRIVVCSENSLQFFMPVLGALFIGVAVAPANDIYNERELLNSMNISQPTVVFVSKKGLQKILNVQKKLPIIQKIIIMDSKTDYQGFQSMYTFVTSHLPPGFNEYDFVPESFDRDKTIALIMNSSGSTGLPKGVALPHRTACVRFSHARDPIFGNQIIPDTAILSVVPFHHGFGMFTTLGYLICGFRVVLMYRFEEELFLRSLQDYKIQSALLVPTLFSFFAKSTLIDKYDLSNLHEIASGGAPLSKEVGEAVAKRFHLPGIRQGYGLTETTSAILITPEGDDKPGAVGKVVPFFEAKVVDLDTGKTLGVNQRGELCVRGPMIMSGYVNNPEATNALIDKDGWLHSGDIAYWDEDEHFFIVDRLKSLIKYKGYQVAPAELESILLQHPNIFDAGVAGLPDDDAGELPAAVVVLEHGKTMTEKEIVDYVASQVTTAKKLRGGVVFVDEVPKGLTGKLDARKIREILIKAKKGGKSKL

[10] = system: Wnt5a (protein binding on small-molecule microarray); experiment: small molecules binding Wnt5a protein – biophysical, small-molecule microarray, 635/667 nm fluorescence, primary screen (AID 1142); settings: 635 nm fluorescence, higher = more signal;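 also: fluorescence read at 667 nm with signal to noise per printed feature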
[11] = ATP-based viability of Huh7 replicon cells – cell-based, CellTiter-Glo luminescence, basal, 48 h, cytotoxicity control for HCV replication inhibitor project, primary screen (AID 1143); settings: higher = more signal, called active from +8 up or from −8 down;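 also: Huh7 hepatoma cells carrying a hepatitis C replication reporter with no stimulus; test concentration not given here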
[12] = Pseudomonas biofilm growth suppression – PAO1 strain, BacTiter-Glo luminescence, LB-PBS, primary screen (AID 1144); settings: P. aeruginosa PAO1 biofilm, 12 h, higher = more signal
[13] = basal CRE-LacZ reporter activity in PC12 – cell-based, unstimulated, primary screen (AID 1145); settings: no forskolin, luminescence, 4.5 h, higher = more signal, called active from +8 up or from −8 down
[14] = forskolin-driven CRE-LacZ activity in PC12 – cell-based, CRE-LacZ reporter, forskolin-stimulated, primary screen (AID 1146); settings: luminescence, 4.5 h, higher = more signal, called active from +8 up or from −8 down;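 also: PC12 cells with 6xCRE LacZ reporter stimulated by forskolin 10 µM; beta-galactosidase reporter signal reflecting CREB driven transcription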
[15] = biological target: Streptavidin (Streptomyces avidinii) (UniProt P22629); experiment: compounds binding control protein streptavidin – biophysical, small-molecule microarray, 635/667 nm fluorescence, artefact control for SMM compound annotation, primary screen (AID 1147); settings: higher = more signal;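 also: signal reflects streptavidin binding to arrayed compounds as a control protein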
Chain of Streptavidin (Streptomyces avidinii) (P22629 whole entry, looked up): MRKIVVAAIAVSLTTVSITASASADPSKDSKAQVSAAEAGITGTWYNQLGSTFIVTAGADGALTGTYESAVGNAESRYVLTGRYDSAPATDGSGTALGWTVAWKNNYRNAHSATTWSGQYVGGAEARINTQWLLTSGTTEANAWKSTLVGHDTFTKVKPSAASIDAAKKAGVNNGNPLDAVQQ

[16] = probe aInhba binding on compound microarray – biochemical, small-molecule microarray, 635/667 nm fluorescence, primary screen (AID 1148); settings: higher = more signal;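 also: score merges 667nm spot fluorescence with signal-to-noise for antibody binding to printed compounds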
Torsin-1A (Homo sapiens) [17] = biological target: Torsin-1A (Homo sapiens) (UniProt O14656); experiment: TOR1A wild-type binding on microarray – cell lysate, small-molecule microarray, lysate, 635/667 nm, primary screen (AID 1149); settings: COS7 hTOR1A-WT lysate, 635 nm fluorescence, higher = more signal
Chain of Torsin-1A (Homo sapiens) (O14656 whole entry, looked up): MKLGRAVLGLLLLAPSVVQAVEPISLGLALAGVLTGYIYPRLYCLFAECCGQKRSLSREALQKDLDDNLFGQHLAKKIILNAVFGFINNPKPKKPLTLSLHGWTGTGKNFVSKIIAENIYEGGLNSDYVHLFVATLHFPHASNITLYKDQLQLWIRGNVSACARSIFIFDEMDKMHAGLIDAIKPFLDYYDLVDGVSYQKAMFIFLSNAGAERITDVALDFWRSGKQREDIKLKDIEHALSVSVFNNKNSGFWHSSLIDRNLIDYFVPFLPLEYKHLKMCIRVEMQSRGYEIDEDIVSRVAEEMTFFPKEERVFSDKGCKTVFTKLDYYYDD

Torsin-1A (Homo sapiens) [18] = biological target: Torsin-1A (Homo sapiens) (UniProt O14656); experiment: torsin A mutant lysate binding on microarrays – cell lysate, small-molecule microarray, COS7 lysate, 635/667 nm fluorescence, primary screen (AID 1150); settings: COS7 hTOR1A mutant lysate, 635 nm fluorescence, higher = more signal;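 also: score pools 667 nm emission and signal to noise measuring lysate protein binding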
[19] = system: Sonic hedgehog protein (Shh); experiment: Sonic hedgehog microarray binding compounds – biochemical, small-molecule microarray, 635/667 nm fluorescence, primary screen (AID 1151); settings: 635 nm fluorescence, higher = more signal;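 also: Shh protein binding to compounds spotted on small-molecule microarray slides; score combines spot fluorescence intensity with signal-to-noise across triplicate slides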

| SMILES | composite z-score [1] | composite z-score [2] | composite z-score [3] | composite z-score [4] | composite z-score [5] | composite z-score [6] | z-score [7] | composite z-score (Lefty1) | composite z-score [8] | z-score [9] | composite z-score [10] | z-score [11] | z-score [12] | z-score [13] | z-score [14] | composite z-score [15] | composite z-score [16] | composite z-score (Torsin-1A (Homo sapiens) [17]) | composite z-score (Torsin-1A (Homo sapiens) [18]) | composite z-score [19] |
| --- | --- | --- | --- | --- | --- | --- | --- | --- | --- | --- | --- | --- | --- | --- | --- | --- | --- | --- | --- | --- |
| COC(=O)[C@@]1(Cc2ccc(OC)cc2)[C@H]2c3cc(C(=O)N4CCCC4)n(Cc4cccc5ccccc45)c3C[C@H]2CN1C(=O)c1ccccc1 | 1.57 | 1.2 | 0.164 | 0.704 | 0.36 | -0.247 | 1.07 | -0.245 | 0.396 | 1.31 (inactive) | 0.43 | -2.8 (inactive) | 1.14 (inactive) | 0.0041 (inactive) | 0.259 (inactive) | 0.688 | 0.447 | -0.25 | 0.338 | -0.338 |
| C=CCN1C(=O)[C@@]2(O[C@@H](CCn3cc([C@H](O)c4ccccc4)nn3)[C@H]([Si](C)(C)c3ccc(OC)cc3)[C@H]2C)c2cc(N3CCC3=O)ccc21 | 1.65 | 1.09 | -0.082 | -0.117 | 0.345 | 0.0863 | 2.25 | -0.127 | 0.552 | -1.21 (inactive) | -0.162 | -1.83 (inactive) | -1.01 (inactive) | 17 (active) | -1.02 (inactive) | -0.101 | -0.154 | 0.195 | 0.183 | -0.0053 |
| COCCOC(=O)N1C(=O)[C@@]2(c3cc(C#CC4=CCCCC4)ccc31)[C@H](C(N)=O)[C@H]1C(=O)O[C@H](c3ccccc3)[C@H](c3ccccc3)N1[C@@H]2c1ccccc1OCCO | 1.34 | 1.21 | 0.143 | 0.939 | 1.31 | 1.42 | -1.89 | 0.943 | 1.05 | -0.591 (inactive) | 0.183 | -6.52 (inactive) | -0.413 (inactive) | -0.333 (inactive) | -0.855 (inactive) | 0.483 | 0.147 | 0.38 | 1.41 | 1.08 |
| CCOC(=O)C[C@H]1[C@H](OC(=O)Cc2ccc3c(c2)OCO3)[C@@H](NC(=O)CC(C)C)c2cc(OCCCO)ccc2N1C(=O)Cc1ccc(OC)cc1 | -0.114 | 0.0383 | -0.224 | 0.641 | -0.123 | 0.11 | 0.903 | -0.194 | 0.62 | -1.91 (inactive) | -0.199 | -1.04 (inactive) | 0.29 (inactive) | 0.0918 (inactive) | -0.513 (inactive) | -0.0258 | -0.0471 | 0.288 | -0.115 | -0.113 |
| CN(C)CCCNC(=O)[C@@H]1c2ccccc2C(=O)N(Cc2ccccc2Cl)[C@H]1c1ccc(CO)cc1 | 1.3 | 0.51 | -0.0522 | 0.462 | -0.0713 | -0.0728 | 1.53 | -0.92 | 1.05 | -0.751 (inactive) | -0.12 | -1.77 (inactive) | 0.388 (inactive) | -0.206 (inactive) | -0.343 (inactive) | -0.34 | -0.182 | 1.59 | 0.798 | -0.12 |
| COCCOC(=O)N1C(=O)[C@@]2(c3ccccc31)[C@H](C(=O)N1CCN(c3ncccn3)CC1)[C@H]1C(=O)O[C@H](c3ccccc3)[C@H](c3ccccc3)N1[C@@H]2c1ccc(O)cc1 | 1.12 | 0.613 | 0.585 | 0.675 | -0.147 | 0.173 | -0.189 | 0.0567 | 0.875 | -0.378 (inactive) | 0.135 | -2.65 (inactive) | 0.0365 (inactive) | 0.631 (inactive) | -0.484 (inactive) | 0.284 | -0.41 | -0.396 | -0.35 | 1.07 |
| CC(=O)c1ccc(C(O)C2C=CC3C(=O)N(c4ccccc4)C(=O)C3N2Nc2ccc(C#N)cc2)cc1 (stereo not given) | 0.631 | 1.01 | 1.27 | 0.72 | -0.111 | 0.196 | 0.0866 | -0.253 | 0.714 | -0.0334 (inactive) | -0.14 | 0.338 (inactive) | -0.864 (inactive) | 1.19 (inactive) | 0.574 (inactive) | 1.14 | 0.0422 | -0.167 | 0.261 | -0.964 |
| CCCC[C@@H]1C[C@H]1[C@@H](NC(=O)Cc1ccccc1)c1ccc(-c2ccccc2)cc1 | 0.272 | 1.12 | 0.913 | 0.655 | -0.173 | -0.405 | 0.629 | -0.0127 | 0.0864 | 0.624 (inactive) | -0.111 | -1.31 (inactive) | 1.65 (inactive) | 0.39 (inactive) | 1.19 (inactive) | 0.698 | -0.158 | -0.369 | 0.21 | -0.756 |
| COC(=O)c1c(CC[C@@H](CO)NC(=O)N2CCC[C@H]2Cn2cc(Cc3ccccc3)nn2)oc(C(C)=O)c1C(=O)OC | -0.0636 | 0.485 | 0.397 | -0.522 | 0.613 | 0.147 | -0.58 | 0.824 | 0.541 | 1.15 (inactive) | -0.0725 | -0.393 (inactive) | 0.726 (inactive) | -0.244 (inactive) | -0.152 (inactive) | -0.114 | -0.0736 | -0.0521 | 0.398 | 1.84 |
| COC(=O)[C@@]1(Cc2ccc(OC)cc2)[C@H]2c3cc(C(=O)N(C)C)n(C[C@H](O)CO)c3C[C@H]2CN1C(=O)c1ccccc1 | 0.396 | 1.2 | 1.17 | 0.904 | 0.291 | -1.16 | 0.193 | -0.908 | 1.34 | 0.543 (inactive) | 0.533 | -2.58 (inactive) | -0.0273 (inactive) | 0.39 (inactive) | 1.33 (inactive) | 1.41 | 0.116 | 0.219 | 1.16 | -0.753 |
| C=CCC(OC(C)=O)[C@@H]1[C@@H](N(Cc2cc3ccccc3o2)C(=O)c2ccc(C)cc2)c2cc(OCCCO)ccc2N1C(=O)Cc1ccc(OC)cc1 (stereo not given in full) | 0.0464 | -0.454 | 0.0903 | 0.0839 | 0.924 | 0.158 | 1.33 | -0.0083 | 0.273 | -1.37 (inactive) | 0.525 | -0.102 (inactive) | -0.491 (inactive) | 0.558 (inactive) | -0.409 (inactive) | 1.57 | -0.0044 | -0.28 | 0.0194 | 0.809 |
| C[N+](C)(C)CCCC[C@@H]1NC(=O)[C@H]2C[C@@H](C(=O)NCCCCCCN)[C@@H](c3ccc(O)cc3)N2C1=O | 3.15 | 1.13 | 0.145 | 0.973 | 0.835 | 0.299 | 0.792 | -0.046 | 1.17 | -0.932 (inactive) | 0.408 | -0.548 (inactive) | 1.09 (inactive) | -0.528 (inactive) | -1.1 (inactive) | 0.859 | 0.108 | 0.774 | 0.545 | -0.117 |

— PubChem BioAssay
